Consider 46 sequences from paper PMC7819943, “Rice protein-binding microarrays: a tool to detect cis-acting elements near promoter regions in rice”.

The full ranking holds about 68,000 sequences; the median of “fluorescence intensity (a.u.)” is about 9,100, and the highest 2% start at about 16,000. Only a selection was taken, and the highest values are over-represented in it overall.

Sequence of OsWRKY34 (Q0JBA9 entry or part of it): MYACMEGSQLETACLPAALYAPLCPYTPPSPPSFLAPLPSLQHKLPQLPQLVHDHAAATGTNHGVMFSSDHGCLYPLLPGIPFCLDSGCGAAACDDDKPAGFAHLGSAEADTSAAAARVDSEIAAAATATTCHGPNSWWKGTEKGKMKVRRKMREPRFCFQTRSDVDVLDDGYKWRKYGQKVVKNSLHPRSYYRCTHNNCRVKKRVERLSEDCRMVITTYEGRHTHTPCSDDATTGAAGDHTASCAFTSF

In the assay the target is OsWRKY34 (Oryza sativa, UniProt Q0JBA9 1-250). The experiment in a line: protein-binding microarray (RPBM); PBS, 2% BSA, 51.3 ng/ul salmon testes DNA, 50 uM zinc acetate, 200 nM TF, 25 C, 1 h; high values mean tight binding. The note with it: protein: recombinant; tags: N-terminal polyhistidine and DsRed monomer fusion (pET32a); label: CyDye5-dUTP incorporated in the synthesized complementary strand; 3' TTTTT single-stranded linker to array surface; dsDNA, one strand shown. In outline:
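The binding signal for each feature is its fluorescence intensity in arbitrary units. An Axon 4000B scanner was used to read a custom Agilent array that had been made double-stranded with Cy5-dUTP primer extension, blocked with 2% BSA, incubated at 25 °C for 1 h with 200 nM protein in PBS, 2% BSA, salmon testes DNA and 50 µM zinc acetate, and washed. The protein was an N-terminal polyhistidine–DsRed transcription factor fusion from E. coli BL21-CodonPlus, purified on Ni–NTA.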
Consider “ATTTAAAATAGTTTGACTTTGACCAAAGTCAAAACATCTTCGGAGTCACCTAGTGCAG”, for which the binding signal is 13500 fluorescence intensity (a.u.). With “ATTTTTTATTTCTTTTGTTTCAAATTTCAGTTCTTTTTATCGGAGTCACCTAGTGCAG” the figure was 9720 fluorescence intensity (a.u.). With “TGTGGATGATGGTATTTTTTTTCCTTTTTCCTAGTTACGACGGAGTCACCTAGTGCAG” the figure was 9100 fluorescence intensity (a.u.). With “GCCATCCACTTGTGCTGCCAATTTGCTCAATCCCGACAAGCGGAGTCACCTAGTGCAG” the figure was 8220 fluorescence intensity (a.u.); with “TTTAACACATGTTTGACCGTTCGTCTTATTCAAAAACTTTCGGAGTCACCTAGTGCAG”, 10900 fluorescence intensity (a.u.). Consider “TTCCCACCGCTGCCGCTCGTCCCGTCTCACCGATCCCTCCCGGAGTCACCTAGTGCAG”, for which the binding signal is 10300 fluorescence intensity (a.u.). The same measure for “GACACCGTTAACTTTTTAGCATATGTTTGACCGTTCGTCTCGGAGTCACCTAGTGCAG”: 10600 fluorescence intensity (a.u.); for “ATACTGTCATAGGATCTCGAGTACACCTGTTTTACAAGTTCGGAGTCACCTAGTGCAG”: 8860 fluorescence intensity (a.u.). On to “TTAATTTCACGGTTTCATCTCGACATCTCATCATCTGTTTCGGAGTCACCTAGTGCAG”, for which the binding signal was 12100 fluorescence intensity (a.u.).

For “AGGGTTTGTTTGTTTATTTGTTTGTTTGATCGGTGTGGGGCGGAGTCACCTAGTGCAG”, the binding signal was 13300 fluorescence intensity (a.u.). As to “CTTCCAGGCAGTTGTTCTGTATCCTCTTCTTGTTGCAACACGGAGTCACCTAGTGCAG”, the binding signal is 8920 fluorescence intensity (a.u.). Consider “CCGGAGAGGCGGTGGTGTTTGGATCGGGAGGGGAGAGATGCGGAGTCACCTAGTGCAG”, for which the binding signal is 11500 fluorescence intensity (a.u.).

For “TGAGGGCTGCTGTGCTATTCTTCCTGGACATCTCTGGGTCCGGAGTCACCTAGTGCAG”, the binding signal was 8650 fluorescence intensity (a.u.). The same measure for “CGAATGGTCAAACATATGAGAAAAAGTCAACGATGTCATCCGGAGTCACCTAGTGCAG”: 13900 fluorescence intensity (a.u.); for “TGGGGATGCGGGGTGGCGCGGGAGGAGGGAGAGGACGGAGCGGAGTCACCTAGTGCAG”: 8670 fluorescence intensity (a.u.). The same measure for “GGAGGGGCGGGGTGGCGCGGCGAGGCCGGCGACAAGGCCGCGGAGTCACCTAGTGCAG”: 9130 fluorescence intensity (a.u.); for “TCTCAGCAGGGGAGGGGAGGGGAGGGGATCCTGGTGAGGTCGGAGTCACCTAGTGCAG”: 15700 fluorescence intensity (a.u.); for “CTCGTTTACCTTACTCTCGCTTAGTTCGTTGAGGCATTTCCGGAGTCACCTAGTGCAG”: 14900 fluorescence intensity (a.u.). For “ATATCTACTCCCGGTTTCTGCTGGATTCCTTCCTTTTTCTCGGAGTCACCTAGTGCAG”, the binding signal is 17500 fluorescence intensity (a.u.). With “GAGCTTCCTATCGCGCCGCCGCGTGCGTACGTGTTTGATCCGGAGTCACCTAGTGCAG”, the binding signal was 11000 fluorescence intensity (a.u.). Take “CGTGCATCCGCTGCGCTGTGCTGCCATTTCTCTTCAGCTTCGGAGTCACCTAGTGCAG”: the binding signal is 10600 fluorescence intensity (a.u.). “TTGACGCCGTTGACTTTTTAATACATGTTTGACCATTCGTCGGAGTCACCTAGTGCAG”: the binding signal was 44300 fluorescence intensity (a.u.). With “ATTTTAATTAATCTCGTGTTGGGTTCTTATATGGTTTTTCCGGAGTCACCTAGTGCAG” the figure was 8350 fluorescence intensity (a.u.); with “ACTTCTACTCCTACTTCCCTGTGTGGCCCACAGCTAGATACGGAGTCACCTAGTGCAG”, 10300 fluorescence intensity (a.u.).

Consider “ATACCTCTTGTGTATTAATTAAACATTAGTGTTTCTGTTCCGGAGTCACCTAGTGCAG”, for which the binding signal is 48000 fluorescence intensity (a.u.).

With “GGGGCTGTTTGGTTTCCAGGGACTTATTCCAAGTCCCTGTCGGAGTCACCTAGTGCAG”, the binding signal is 9750 fluorescence intensity (a.u.).

As for “ACCATCTTATTTAACGTAAAATATTTAATTTTCATTTTTACGGAGTCACCTAGTGCAG”, the binding signal is 8480 fluorescence intensity (a.u.). With “AGAATTACTGCTGCTTTATTTACTTTTCTTCCATTGGTTTCGGAGTCACCTAGTGCAG” the figure was 13000 fluorescence intensity (a.u.). Consider “GGCTTTTTTGTTGGGCTTCTTTTGATCAAAAACGTTGTTTCGGAGTCACCTAGTGCAG”, for which the binding signal is 12000 fluorescence intensity (a.u.). For “CGCGCCATCTCCATGTCATCGTCGTCGTCTGTGTCCCCTTCGGAGTCACCTAGTGCAG”, the binding signal was 10700 fluorescence intensity (a.u.). As for “TCCTGTGCCTCTCTCATGGTGTGGGTGTCTGTGTCTTTGACGGAGTCACCTAGTGCAG”, the binding signal was 9040 fluorescence intensity (a.u.). In the case of “CTTTTGGTCTTCCCTTTCTTTTCTTCTTCTTCTTCTTCTTCGGAGTCACCTAGTGCAG”, the binding signal was 10400 fluorescence intensity (a.u.). Take “AACTTTACTTTTTCTCATAGTGTTGATTAGATATATGTTTCGGAGTCACCTAGTGCAG”: the binding signal was 10600 fluorescence intensity (a.u.).

Consider “TGGAGTGGAGTTTCGATAGGTGTGGCGGGGAGGGAGGGAGCGGAGTCACCTAGTGCAG”, for which the binding signal is 19800 fluorescence intensity (a.u.).

Take “CCGCCACATGCTGCTGCCGCCCCAGCCGTCGGCTGCTTCTCGGAGTCACCTAGTGCAG”: the binding signal is 8560 fluorescence intensity (a.u.). The same measure for “ACCGTTGACTTTTTAGCACATGTTTGACCGCTCGTCTTATCGGAGTCACCTAGTGCAG”: 54800 fluorescence intensity (a.u.). In the case of “ATCCATCCGAGCTCTCTCTCTCTCTCTGTCTTCTCTCTACCGGAGTCACCTAGTGCAG”, the binding signal is 10700 fluorescence intensity (a.u.). With “GGCGTGGGGAGGCGGAGGGAGGGAGGGGAGCGGCTGCGCACGGAGTCACCTAGTGCAG” the figure was 17700 fluorescence intensity (a.u.); with “CTCCGCCGCCACGCTCGCCCGCTGTTTGCTCCGTCCGCAGCGGAGTCACCTAGTGCAG”, 8350 fluorescence intensity (a.u.); with “GTTGGGCTTCCTTATTGGGTTGGGCTACCTGTCTGATTTTCGGAGTCACCTAGTGCAG”, 16600 fluorescence intensity (a.u.). For “CCGCTGTCGTCGTCTCGTCTCTGTGTGTGTGTCTCCATCACGGAGTCACCTAGTGCAG”, the binding signal was 8280 fluorescence intensity (a.u.).

Turning to “CGGCGGCGGTGGTGGGGAGGAGGAGGGCCAGCGGCAGCAACGGAGTCACCTAGTGCAG”, the binding signal is 17500 fluorescence intensity (a.u.). The same measure for “GGTTCAAATTAACTTTTCAATCTTGGCTGTGTTTGGATCCCGGAGTCACCTAGTGCAG”: 9630 fluorescence intensity (a.u.); for “CCGTTGACTTTTTAACTAATGTTTAACCATTCATTTTATTCGGAGTCACCTAGTGCAG”: 28900 fluorescence intensity (a.u.). Consider “TACTGGTTCTACTTGATCTTATTTATCTTTTTATTCTATTCGGAGTCACCTAGTGCAG”, for which the binding signal was 10100 fluorescence intensity (a.u.). “TCAAACACGTACTAAAAAGTCAACGGTGTCAAACATTTTGCGGAGTCACCTAGTGCAG”: the binding signal is 15600 fluorescence intensity (a.u.).
